The values below come from PubChem BioAssay (Tox21).

Molecules are shown by their SMILES. Unmarked numbers belong to inactive results. Records with an inconclusive call do not appear. The source made the active and inactive calls. Unless noted, the call rests on the fitted dose curve; in most records, active means well fitted curve in the direction sought with a large enough effect in the repeat runs; inconclusive means weak or mixed curves; inactive means no such curve, though single readings can be large; an effect the other way counts as inactive or inconclusive.

In test [1] the target is Luciferin 4-monooxygenase (Photinus pyralis) (UniProt P08659). As to the kind of experiment: qHTS assay to identify small molecule inhibitors of firefly luciferase (AID 1224835). Further: series mostly up to about 120 µM; nearly all actives have a fitted effect of over 25% in size. The procedure, abridged: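 Quantitative HTS format; KM concentrations of both substrates. Purified P. pyralis FLuc activity quantified from luminescence images.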
In general terms: In qHTS, concentration-response curves come from the screen itself.

Test [2] in a line: qHTS assay to identify small molecule agonists of the constitutive androstane receptor (CAR) signaling pathway - cell viability counter screen (AID 1224836). Further: series mostly up to about 92 µM; nearly all actives have a fitted effect of over 45% in size. The procedure, abridged:
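HepG2-CYP2B6-hCAR, 2500 cells/well, 4 h pre-incubation; cpd 15 conc + PK11195 0.75 uM final; 23 h, 37 C/5% CO2; CellTiter-Fluor, fluorescence.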

Test [3] can be described thus: qHTS assay to identify small molecule antagonists of the constitutive androstane receptor (CAR) signaling pathway - cell viability counter screen (AID 1224837). Further: series mostly up to about 92 µM; nearly all actives have a fitted effect of over 45% in size. The procedure, abridged: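 HepG2-CYP2B6-hCAR cells, 2500/well, 4 hr pre-incubation; compound titration, 15 conc.; CITCO 50 nM final; 23 hr, 37 C/5% CO2; CellTiter-Fluor, fluorescence intensity.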
For test [4], the target named is Nuclear receptor subfamily 1 group I member 3 (Homo sapiens) (UniProt Q14994). The experiment in a line: qHTS assay to identify small molecule antagonists of the constitutive androstane receptor (CAR) signaling pathway (AID 1224838).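 Further: HepG2 cells stably expressing hCAR with CYP2B6 luciferase reporter stimulated by CITCO; nearly all actives have a fitted effect of over 40% in size.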 The procedure, abridged: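 HepG2-CYP2B6-hCAR cells; 4 h pre-incubation; cpd (15 conc) + CITCO 50 nM final; 24 h, 37 C/5% CO2; ONE-Glo, luminescence.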

Test [5] shares this target. As to the kind of experiment: qHTS assay to identify small molecule agonists of the constitutive androstane receptor (CAR) signaling pathway (AID 1224839).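 Further: HepG2 cells stably carrying human CAR and a CYP2B6 luciferase reporter; series mostly up to about 92 µM; nearly all actives have a fitted effect of over 15% in size.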 A digest of the protocol:
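HepG2-CYP2B6-hCAR cells, 2500/well, 4 h pre-incubation; compounds 15 conc.; PK11195 0.75 uM final; 24 h, 37 C/5% CO2; ONE-Glo luciferase read.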

Test [6] is described as follows: qHTS assay to identify small molecule antagonists of the estrogen related receptor signaling pathway with the pleiotropic PPARgamma coactivator (PGC) from Tox21 10K library - cell viability counter screen (AID 1224840; active means well fitted cell-killing curve with a large enough effect in the repeat runs, not every such curve was filed as active; further: nearly all actives have a fitted effect of over 40% in size). The procedure, abridged:
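PGC/ERR cells, 2,000/well; 6 h pre-incubation 37 C/5% CO2; cpd in DMSO via pin tool; 17.5 h 37 C; CellTiter-Fluor, 30 min; fluorescence.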

Test [7] in a line: qHTS assay to identify small molecule antagonists of the estrogen related receptor signaling pathway with the pleiotropic PPARgamma coactivator (PGC) from Tox21 10K library (AID 1224841; call rule not given here; further: series mostly up to about 92 µM; actives are mostly falling curves and most rising ones were filed inactive; nearly all actives have a fitted effect of over 50% in size). The procedure, abridged: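 PGC/ERR cell line, 2,000 cells/well; 6 h pre-incubation 37 C/5% CO2; compounds (DMSO) pinned in; 18 h, 37 C; One-Glo, 30 min RT; luminescence.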
Test [8] can be described thus: qHTS assay to identify small molecule agonists of the estrogen related receptor signaling pathway with the pleiotropic PPARgamma coactivator (PGC) from Tox21 10K library (AID 1224842). Further: nearly all actives have a fitted effect of over 15% in size. The procedure, abridged: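 PGC/ERR reporter cells (NTP line) were seeded 2,000 per well, rested 6 h at 37 C/5% CO2, then pin-dosed with compounds in DMSO for 18 h at 37 C; luciferase read by One-Glo luminescence after 30 min at room temperature.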

Test [9] deals with Thyrotropin receptor (Homo sapiens) (UniProt P16473). As to the kind of experiment: qHTS assay to identify small molecule agonists of the thyroid stimulating hormone receptor (TSHR) signaling pathway (AID 1224843; calls by dose curve; further: nearly all actives have a fitted effect of over 45% in size; further: potency means the concentration at half of the fitted maximal effect). A digest of the protocol:
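Cell line HEK293 with TSHR; density 800/well. Exposure 30 min RT. Readout HTRF cAMP (cAMP-d2/anti-cAMP-cryptate), 1 h RT before reading.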

Test [10] in a line: qHTS assay to identify small molecule agonists of the hypoxia (HIF-1) signaling pathway - cell viability counter screen (AID 1224844; calls by dose curve; further: nearly all actives have a fitted effect of over 50% in size). The procedure, abridged:
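ME-180 HRE-bla cells, 2,000/well, 0.5% dialyzed FBS; 5 hr settle, 17 hr compound at 37C/5% CO2; CCF4-AM reporter read first, then CellTiter-Glo luminescence after 30 min RT.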

Test [11] is described as follows: qHTS assay to identify small molecule agonists of H2AX (AID 1224845; active means well fitted activation curve with a large enough effect in the signal ratio in the repeat runs, not every such curve was filed as active; the % refers to the signal ratio). The procedure, abridged:
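Wild-type CHO-K1 cells plated overnight, then exposed 3 hr at 37C to compounds at 15 concentrations (0.76% DMSO). Lysed, then HTRF anti-pH2AX(S139)-cryptate/anti-H2AX-d2 detection after 24 hr at room temperature; emissions 665 and 620 nm.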

Test [12] is described as follows: qHTS assay to identify small molecule agonists of the hypoxia (HIF-1) signaling pathway (AID 1224846; active means well fitted activation curve with a large enough effect in the signal ratio in the repeat runs, not every such curve was filed as active; the % refers to the signal ratio). The procedure, abridged: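 Cell line: CellSensor HRE-bla ME-180; 2,000 cells/well; 0.5% dialyzed FBS; 5 h preincubation; DMSO compound pin transfer; 17 h, 37C, 5% CO2; CCF4-AM added; bla FRET signal scored for activation.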
Test [13] can be described thus: qHTS assay to identify small molecule agonists of H2AX - cell viability counter screen (AID 1224847; calls by dose curve; further: top concentration of the series differs between compounds; nearly all actives have a fitted effect of over 30% in size). The procedure, abridged:
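Cells plated first: CHO-K1, 1000 per well in 10% FBS medium, incubated overnight at 37C. Then 15-point compound titration added (final DMSO 0.76%) for 3 hr. Finally CellTiter-Glo added and luminescence read.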

A short description of test [14]: qHTS assay to identify small molecule antagonists of the estrogen related receptor (ERR) signaling pathway from Tox21 library (AID 1224848). Further: nearly all actives have a fitted effect of over 50% in size. The procedure, abridged: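 Screening used an ERR reporter line supplied by NTP, exposed for 18 h at 37 C to library compounds delivered in DMSO. Signal was luciferase luminescence developed with ONE-Glo at room temperature for 30 min.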

A short description of test [15]: qHTS assay to identify small molecule agonists of the estrogen related receptor (ERR) signaling pathway from Tox21 library (AID 1224849; calls by dose curve; further: nearly all actives have a fitted effect of over 15% in size). A digest of the protocol:
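ERR cells, 6 h pre-incubation 37 C/5% CO2; cpd in DMSO pinned; 18 h 37 C; ONE-Glo added, 30 min RT; luminescence read. Agonist mode, qHTS.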

The nature of test [16]: qHTS RealTime-Glo MT Cell Viability Assay in HepG2 cells - 24 hour (AID 1224867). Further: nearly all actives have a fitted effect of over 50% in size. A digest of the protocol:
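Tox21 10K library screened in qHTS format on HepG2 cells carrying RealTime-Glo reagents. Compounds were added after a 5 h preincubation, and the luminescent signal from continuous culture was measured repeatedly during 40 h treatment.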

The nature of test [17]: qHTS RealTime-Glo MT Cell Viability Assay in HEK293 cells - 32 hour (AID 1224868). The procedure, abridged:
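Luminescence generated by NanoLuc from substrate produced by living HEK293 cells served as the viability signal. Each value reflects the reading at its stated time point during continuous 40 h compound exposure at 37 C.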

Test [18] can be described thus: A CellTox Green Cytotoxicity Assay to monitor cytotoxicity in HEK293 cells - 0 hour (AID 1224869). Further: nearly all actives have a fitted effect of over 50% in size. The procedure, abridged: (§1)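 Nonlytic real-time cytotoxicity: HEK293 + CellTox Green reagent plated, 5 h preincubation, pintool compound addition (23 nL in DMSO), 37 C for 40 h, fluorescence measured at successive time points.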
The nature of test [19]: qHTS RealTime-Glo MT Cell Viability Assay in HepG2 cells - 40 hour (AID 1224870). Further: nearly all actives have a fitted effect of over 50% in size. A digest of the protocol:
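HepG2 cells mixed with RealTime-Glo MT reagents (NanoLuc plus cell-permeant prosubstrate) were seeded at 600 cells/well, incubated 5 h at 37 C/5% CO2, then pinned with compounds in DMSO; nonlytic luminescence tracked viability during 40 h treatment.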

Test [20] can be described thus: A CellTox Green Cytotoxicity Assay to monitor cytotoxicity in HEK293 cells - 40 hour (AID 1224871). Further: nearly all actives have a fitted effect of over 45% in size. A digest of the protocol: as §1
On the % scale 0 is the no-effect control and ±100 the full control effect.

Chain of Luciferin 4-monooxygenase (Photinus pyralis) (P08659 whole entry, looked up): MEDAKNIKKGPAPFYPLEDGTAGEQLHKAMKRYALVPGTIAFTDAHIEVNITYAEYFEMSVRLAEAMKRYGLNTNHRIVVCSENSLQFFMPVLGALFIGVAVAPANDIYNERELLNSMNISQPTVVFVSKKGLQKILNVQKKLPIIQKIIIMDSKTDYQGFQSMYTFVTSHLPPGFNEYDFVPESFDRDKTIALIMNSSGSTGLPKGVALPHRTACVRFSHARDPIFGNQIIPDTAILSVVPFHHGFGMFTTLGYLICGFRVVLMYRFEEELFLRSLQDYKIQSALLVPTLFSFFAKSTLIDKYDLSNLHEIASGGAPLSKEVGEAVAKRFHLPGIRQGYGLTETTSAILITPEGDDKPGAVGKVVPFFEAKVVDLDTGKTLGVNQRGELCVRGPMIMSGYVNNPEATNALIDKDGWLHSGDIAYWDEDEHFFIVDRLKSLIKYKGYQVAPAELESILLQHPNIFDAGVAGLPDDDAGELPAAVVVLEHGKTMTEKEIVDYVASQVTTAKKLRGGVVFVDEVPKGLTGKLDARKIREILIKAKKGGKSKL
Chain of Thyrotropin receptor (Homo sapiens) (P16473 whole entry, looked up): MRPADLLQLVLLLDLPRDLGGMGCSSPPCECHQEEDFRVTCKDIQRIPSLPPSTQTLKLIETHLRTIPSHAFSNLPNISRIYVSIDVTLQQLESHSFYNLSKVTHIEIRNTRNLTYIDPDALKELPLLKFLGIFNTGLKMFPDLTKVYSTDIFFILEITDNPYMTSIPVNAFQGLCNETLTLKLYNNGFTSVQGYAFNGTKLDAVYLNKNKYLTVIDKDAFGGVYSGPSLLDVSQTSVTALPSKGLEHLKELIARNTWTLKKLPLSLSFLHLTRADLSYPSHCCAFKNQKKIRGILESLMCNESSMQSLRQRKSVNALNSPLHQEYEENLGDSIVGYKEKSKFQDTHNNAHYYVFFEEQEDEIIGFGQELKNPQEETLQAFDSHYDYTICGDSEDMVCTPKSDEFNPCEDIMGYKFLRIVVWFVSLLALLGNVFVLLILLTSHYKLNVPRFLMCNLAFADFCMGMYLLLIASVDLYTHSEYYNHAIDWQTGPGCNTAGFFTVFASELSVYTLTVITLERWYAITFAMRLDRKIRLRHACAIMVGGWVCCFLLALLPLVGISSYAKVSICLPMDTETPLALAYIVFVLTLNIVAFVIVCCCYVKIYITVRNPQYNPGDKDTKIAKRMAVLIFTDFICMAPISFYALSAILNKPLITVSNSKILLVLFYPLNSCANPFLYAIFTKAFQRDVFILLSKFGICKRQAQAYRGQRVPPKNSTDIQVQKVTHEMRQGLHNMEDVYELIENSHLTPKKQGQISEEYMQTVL
Chain of Nuclear receptor subfamily 1 group I member 3 (Homo sapiens) (Q14994 whole entry, looked up): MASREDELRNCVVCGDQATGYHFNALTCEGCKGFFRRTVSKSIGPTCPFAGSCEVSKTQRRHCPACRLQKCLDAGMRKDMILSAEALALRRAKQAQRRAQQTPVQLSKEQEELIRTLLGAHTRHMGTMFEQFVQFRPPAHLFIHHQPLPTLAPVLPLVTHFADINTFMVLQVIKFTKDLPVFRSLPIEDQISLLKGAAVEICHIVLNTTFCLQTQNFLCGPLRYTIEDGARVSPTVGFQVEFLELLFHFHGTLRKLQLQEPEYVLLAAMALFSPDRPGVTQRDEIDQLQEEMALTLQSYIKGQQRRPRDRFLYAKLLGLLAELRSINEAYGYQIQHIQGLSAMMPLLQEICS

Consider `CC(COc1ccccc1)NN` (centres undefined), for which the Potency entry in test [1], in test [4], in test [5], in test [7], in test [8] and in test [9] was “inactive” each time. In addition, the Potency entry in test [10], in test [11], in test [14], in test [17], in test [19] and in [20] was “inactive” in each case. Further, the compound was classed as inactive in test [2], in test [3], in [6], in test [12], in test [13] and in test [15]. Also, the outcome in [16] and in test [18] was inactive.
For `Nc1c2c(nc3c1CCC3)CCCC2`, the Potency entry in test [1], in test [4], in [5], in test [7], in test [8] and in [10] was “inactive” each time. The Potency result in [11], in test [14], in test [17], in test [19] and in test [20] was “inactive” in each case. The call in [2], in test [3], in [6], in [12], in test [13] and in test [15] was inactive. For the same compound, the outcome in [16] and in test [18] was inactive.
On to `CCCCN(CCC(=O)OCC)C(C)=O`, for which the Potency result in test [1], in test [4], in [5], in test [9], in test [10] and in test [11] was “inactive” throughout. Moreover, the Potency entry in [17], in test [19] and in [20] was “inactive” in each case. Also, the result in [2], in [3], in test [6], in test [12], in test [13] and in [16] was inactive. Also, in test [18], the compound was called inactive.
On to `CNCC(O)c1ccc(O)c(O)c1` (centres undefined), for which the Potency result in [1], in test [4], in test [5], in test [7], in test [14] and in [17] was “inactive” each time. Moreover, the Potency entry in [19] and in test [20] was “inactive” throughout. Also, the compound was classed as inactive in test [2], in [3], in test [6], in test [13], in test [16] and in test [18]. The Potency in test [9] was 2980 nM (active).
Consider `C=CCCCCCCCCC(=O)OCC`, for which the Potency entry in test [1], in test [4], in test [5], in test [7], in test [8] and in [9] was “inactive” in each case. Besides, the Potency result in test [11], in [14], in test [17] and in [19] was “inactive” each time. Besides, the call in [2], in test [3], in test [6], in test [12], in test [13] and in test [15] was inactive. The call in test [16] and in [18] was inactive.
For the compound `CC1=NN(c2cccc(S(=O)(=O)O)c2)C(=O)C1`, the Potency result in test [1], in test [4], in test [5], in [7], in test [8] and in [9] was “inactive” throughout. Further, the Potency entry in test [14], in test [17] and in test [19] was “inactive” in each case. The call in test [2], in [3], in test [6], in [12], in [13] and in test [15] was inactive. The outcome in test [16] and in test [18] was inactive.
As to `CCCCN1C=CN(C)C1`, the activity change, negative = inhibition in test [1] is -0.0434% [at 23.6 µM]. Besides, the viability change, negative = cytotoxic in [2] was 5.36% [at 19 µM]; in [6], 1.46% [at 19 µM]. Also, the activity change, negative = cytotoxicity in test [3] was -1.55% [at 19 µM]; in test [10], -14.8% [at 15.8 µM]; in test [13], -1.83% [at 31.6 µM]; in [16] it was 3.12% [at 15.8 µM]. The activity, negative = inhibition in test [4] is 14.7% [at 19 µM]; in test [14], 18.5% [at 19 µM]. Moreover, the activation in test [5] is -0.414% [at 19 µM]; in [8] it was 0.537% [at 19 µM]; in [9] it was 2.47% [at 19 µM]; in test [12] it was -0.256% [at 15.8 µM]. The activation (H2AX phosphorylation) in [11] is -0.0666% [at 31.6 µM]. Further, the activity change, positive = activation in test [15] was 9.96% [at 19 µM]. In addition, the activity change, negative = cytotoxic is 8.51% [at 15.8 µM] in [17] and -0.384% [at 15.8 µM] in test [19]. For the same compound, in [18], the cytotoxicity was -3.75% [at 15.8 µM]. Besides, in test [20], the cytotoxicity increase is -12.1% [at 15.8 µM].
